Assay outcomes as filed in PubChem.
Sampled rows, rich in hits. Any-hit rate of the full collection: about 10%.
FLuc inh: Firefly luciferase inhibition profiling of diverse chemical library using quantitative high-throughput screening. purified P. pyralis luciferase, luminescence, biochemical. Luciferin 4-monooxygenase (Photinus pyralis), P08659. Potency, µM (series often up to 115 µM), most hits filed as inhibitors. 76,000 tested, 2.5% active; further: nearly all actives have a fitted effect of over 65% in size
Target sequence (P08659 whole entry, looked up): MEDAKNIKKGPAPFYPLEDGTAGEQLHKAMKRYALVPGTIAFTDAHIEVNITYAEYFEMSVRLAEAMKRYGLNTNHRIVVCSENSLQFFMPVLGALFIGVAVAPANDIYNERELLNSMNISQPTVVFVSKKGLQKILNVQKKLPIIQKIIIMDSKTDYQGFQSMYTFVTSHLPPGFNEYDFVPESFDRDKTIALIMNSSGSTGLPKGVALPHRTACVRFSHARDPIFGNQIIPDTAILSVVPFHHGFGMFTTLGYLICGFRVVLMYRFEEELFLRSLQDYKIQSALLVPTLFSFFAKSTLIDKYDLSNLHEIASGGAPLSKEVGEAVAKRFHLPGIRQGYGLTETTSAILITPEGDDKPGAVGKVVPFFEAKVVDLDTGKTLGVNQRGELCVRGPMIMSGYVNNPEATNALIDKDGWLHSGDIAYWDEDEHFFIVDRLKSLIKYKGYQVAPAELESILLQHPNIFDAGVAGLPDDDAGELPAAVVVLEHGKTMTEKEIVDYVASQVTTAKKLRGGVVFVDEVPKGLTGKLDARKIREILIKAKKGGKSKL
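Cell-free enzyme assay, 10nM P. pyralis luciferase, luciferin and ATP each at 10uM. Inhibition profiled over a 6-point titration, read as luminescence.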
hNpr1 antagonist: Natriuretic polypeptide receptor (hNpr1) antagonism - Primary qHTS. 76,000 tested, 1.6% active. Atrial natriuretic peptide receptor 1 (Homo sapiens), P16066. Potency, µM (series often up to 46.3 µM), most hits filed as inhibitors. HEK293 hNpr1 GloSensor cGMP, ANP-stimulated luminescence; calls by dose curve; further: nearly all actives have a fitted effect of over 60% in size
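HEK293 cells stably expressing human Npr1 and cGMP GloSensor pGS-40F, loaded 2 h with 2% GloSensor reagent, given compound 30 min at room temperature. Luminescence read before and 20 min after 0.1 nM hNppA.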
3T3 cytotox: Cytotoxic Profiling in NIH 3T3 Cell Line of Diverse Libraries Using Quantitative High-Throughput Screening; Potency, µM (top dose mostly 96.7 µM), hits mostly inhibitors; 94,000 tested, 4.3% active; AID 1345082, 2018; NIH 3T3 viability, CellTiter-Glo ATP luminescence, 48-72 h; further: nearly all actives have a fitted effect of over 55% in size
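Viability of NIH 3T3 cells after 48 or 72 hr compound treatment at 37 °C was assessed by CellTiter-Glo, with luminescence imaged following a 10 min room-temperature step.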
GPT2 inhibitor: Primary qHTS assay for inhibitors of Glutamate pyruvate transaminase 2 (GPT2) | Alanine aminotransferase 2 (Homo sapiens), Q8TD30 | Recombinant GPT2, coupled pyruvate oxidase/HRP Amplex Red fluorescence | Potency, µM (doses to about 57.7 µM), most hits filed as inhibitors | 100,000 tested, 0.25% active; further: nearly all actives have a fitted effect of over 60% in size
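GPT2 10ng/uL, a-KG 250uM, L-Ala 2mM, HEPES pH7.5 + 0.0001% Tween; 30 min RT. Then Amplex mix (PO/HRP/ThPP), 30 min RT dark, fluorescence. AOA 50uM used as positive control.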
HEK cytotox: Cytotoxic Profiling in HEK 293 Cell Line of Diverse Libraries Using Quantitative High-Throughput Screening; HEK 293 viability, ATP luminescence (CellTiter-Glo), 48-72 h; Potency, µM (series often up to 115 µM), usual class: inhibitors; 94,000 tested, 6.6% active; further: nearly all actives have a fitted effect of over 60% in size
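CellTiter-Glo luminescence (cellular ATP) was read after 48 or 72 hr of compound exposure at 37 degree Celsius. Cells were HEK 293 plated at 250 cells/well.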
Hits are given with their value; i = inactive; ? = inconclusive; nt = no result shown; ! = repeats disagree; [ ] = dose if it differs, or a comment. Unless noted, the call rests on the fitted dose curve; in most records, active means well fitted curve in the direction sought with a large enough effect; inconclusive means small, poorly fitted or top-dose-only effect, or another doubt; inactive means no such curve, though single readings can be large; an effect the other way counts as inactive or inconclusive.

SMILES	FLuc inh	hNpr1 antagonist	3T3 cytotox	GPT2 inhibitor	HEK cytotox
Cc1nn(-c2ccccc2)c2c1C(C(C)C)N(C1CCCN(C(=O)Cc3ccc(F)cc3)C1)C2=O (stereo not given)	nt	nt	?	nt	25µM
CCn1nc(C)c(-c2cc(C(=O)N3CCC(CCOc4ccccc4)C3)no2)c1C (stereo not given)	i	?	?	i	25µM
Cc1ccc(C)c(C(=O)N[C@@H]2CN(c3ccncn3)C[C@H]2CO)c1	i	i	i	i	i
COC(=O)[C@@H]1Cc2c([nH]c3ccccc23)[C@H]2C[C@@H](N3CCOCC3)C[C@@H](c3ccc(F)cc3)N21	i	i	?	i	?
Fc1cccc(Nc2cnc3ccc(-c4ccccc4)nn23)c1	?	i	?	?	?
CS(=O)(=O)c1ccc(CN2CCN3C(=O)N(Cc4ccccn4)C[C@H]3C2)cc1	i	i	i	i	i
CCC(C(=O)Nc1ccc2ncnc(N3CCCC3)c2c1)c1ccccc1 (stereo not given)	i	i	?	i	?
CC(=O)N1CCC2(C1)OC(=O)Nc1cnccc12 (stereo not given)	i	i	i	i	i
Cc1cccc(CN2CCCC(O)(CN3CCC(C)CC3)C2=O)c1 (stereo not given)	i	i	i	i	i
Cc1noc(C)c1[S+](=O)([O-])N1CCCC2(CC(c3cccc(C(F)(F)F)c3)=NO2)C1 (stereo not given)	i	i	i	i	35µM
COCCN1Cc2ccc(Nc3cccnc3)nc2C(C)(C(=O)Nc2ccccc2C)C1 (stereo not given)	63µM	i	?	i	?
CC(=O)N1CCN(c2ccnc(-c3nnc(C)n3-c3ccccc3)c2)CC1	i	i	89µM	i	i
O[C@H]1[C@H](NCc2ccccn2)[C@H]2CO[C@H](O2)[C@@H]1N1CCN(c2ccccc2)CC1	i	i	i	i	i
O=C(C1CCN(Cc2ccccc2-c2ccccc2F)CC1)N1CCOCC1	nt	nt	i	i	i
COc1ccc(CCNC(=O)c2nc3sccn3c2-c2ccc(C)cc2)cc1	nt	nt	22µM	i	?
Cc1cnc(Nc2ccc(OCCN3CCCC3)cc2)nc1Nc1cccc(S(=O)(=O)NC(C)(C)C)c1	nt	nt	nt	i	nt
Cc1ccc(NC(=O)Cn2nc3n(c2=O)CCCC3)cc1Cl	i	i	i	i	i
COCCn1c(C)nnc1-c1cc(-c2ccccc2Oc2ccccc2)ccn1	i	i	?	i	?
Cc1cc(C)n2nc(C)c(C(=O)N3CCCC(c4cccc(C(=O)O)c4)C3)c2n1 (stereo not given)	i	i	i	i[11.5 µM]	i
CCC(=O)NCCC1CCN(C(=O)Nc2cc(F)ccc2F)CC1	i	i	i	i	i
Cc1nc(CN2C[C@H](C(=O)Nc3cccc(Cl)c3)C[C@@H]2c2ccc(F)cc2)cs1	i	?	50µM	i	50µM
O=C(O)CCn1ncc2cc(OC3CCN(C(=O)Oc4ccccc4Cl)CC3)ccc21	i	nt	8.9µM	i	i
Cc1ccc(-c2ccccc2CN2CCN(C(=O)C3CCCC3)CC2)cc1Cl	nt	nt	?	i	?
Cc1noc(C)c1[S+](=O)([O-])NC1CCN(C(=O)c2ccc(-c3cncnc3)cc2)CC1	nt	nt	i	i	i
COc1cc2c(cc1OC)C(CNC(=O)c1ccc(C)cc1)N(C(=O)NC(C)C)CC2 (stereo not given)	i	i	i	i	40µM
SMILES	FLuc inh	hNpr1 antagonist	3T3 cytotox	GPT2 inhibitor	HEK cytotox
COc1ccc(C(=O)N2C[C@@H]3CC[C@H](C2)N(Cc2cscn2)C3=O)o1	i	i	i	?	i
Cc1nc(CN2CC3(CCN(C)C3)c3cc(C(=O)NCCc4ccccc4)ccc32)cs1 (stereo not given)	i	i	?	i	79µM
COc1ccccc1-c1cc2[nH]ccc2c(C(=O)NCc2c(C)cc(C)[nH]c2=O)n1	i	i	?	?	?
COc1ccccc1CNC(=O)C[C@@H]1CCNC[C@@H]1Cc1cc(CSc2ccccc2)on1	i	i	79µM	i	?
CCN1c2cc(C(=O)Nc3cccc(C(=O)OC)c3)ccc2C(=O)N2CCCCCC21 (stereo not given)	i	i	17.8µM	i	?
O=C(c1ccsc1)N1CCCn2cc(-c3ccccc3)nc21	40µM	i	i	i	?
CC1=C[C@@H](CN2CCN(c3cnccn3)CC2)[C@H](C(C)C)C[C@H]1Cc1nnc(-c2cccnc2)o1	i	?	?	?	35.5µM
CC1=C[C@@H](CNC(=O)CN(C)C)[C@H](C(C)C)C[C@H]1Cc1nc2ccc(Cl)cc2[nH]1	i	i	89µM	i	?
N#Cc1ccc(CN2C3CCC2CN(C(=O)c2ccncc2)C3)cc1	i	i	?	i	?
COc1cccc(-c2ccc(C(=O)NCCN[S+](=O)([O-])c3ccccc3)cc2)c1	nt	nt	?	nt	45µM
CC1=C[C@@H](CN2CCC(O)CC2)[C@H](C(C)C)C[C@H]1Cc1nnc(-c2ccncc2)o1	i	i	?	i	?
CCN(CCNC(=O)C1CCCN(c2cnn(C)c(=O)c2)C1)c1cccc(C)c1 (stereo not given)	i	i	i	i	i
CCOC(=O)c1cccc(NC(=O)c2ccc3c(c2)N(CC)C2CCCCN2C3=O)c1 (stereo not given)	i	i	40µM	i	40µM
O=C(Nc1ccccc1)c1ccc(-c2cccc3c2CCNC3)o1	i	i	45µM	i	?
Cc1cc(F)ccc1-c1[nH]nc2ncc(-c3ccccc3)nc12	i	i	?	i	?
Fc1ccc(CN2CCN(C3CCNC3)CC2)cc1Cl (stereo not given)	i	i	i	i	i
COc1ccc(-c2cnc3[nH]cc(CC(=O)Nc4ccc(C(F)(F)F)cc4)c3c2)cc1	i	i	45µM	i	?
O=C1NCc2ccccc2CC12CCCN(Cc1ccc(Cl)s1)C2 (stereo not given)	nt	nt	?	i	?
CC1Oc2ccc(NS(=O)(=O)c3ccc(Cl)cc3)cc2CN(Cc2ccccc2F)C1=O (stereo not given)	i	?	35.5µM	i	?
C[S+](=O)([O-])NC1CCN(c2ccc3nnc(-c4ccccc4)n3n2)C1 (stereo not given)	nt	nt	i	nt	i
O=C(CCc1conc1-c1ccccc1F)NCc1ccc(Cl)cc1	i	i	?	i	?
O=C(c1ccc2nc(-c3ccc(F)cc3)cn2c1)N1CCC(F)CC1	i	i	i	i	?
Cc1cc(C(=O)N2CC(Oc3ccc(-c4nc(-c5ccccc5)no4)cc3)C2)n(C)n1	?	5.6µM	?	i	11µM
Cc1nc(CN2C(=O)OC3(CCN(CCc4ccccc4)CC3)C2(C)c2ccccc2)cs1 (stereo not given)	i	i	i	i	?
O=C(NC1CCN(c2cc(-c3ccc(Cl)cc3)[nH]n2)C1)c1ccccc1Br (stereo not given)	i	?	35µM	i	28µM
O=C(NCC1CN(C(=O)CCc2ccccc2)CC12CN(c1ccccc1)C2)c1ccccc1 (stereo not given)	i	i	i	i	?
